For five sequences, PBM binding z-score results are on record in the supplement of paper PMC6555819.

Holding throughout (test): PBM binding z-score (relative to random genomic background probes); higher = stronger binding; sequences stand for … in GC…GCGATTGACAGCGTAGAATGAAGG
In experiment [1] the test system is FXR:RXRa (NR concentration 270 nM, RXRa partner concentration 90 nM). A digest of the protocol: (§1)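 Ligand-free nuclear receptor dimers were applied to custom Agilent 4×180K protein-binding microarrays whose double-stranded probes carried direct-repeat seeds, single-nucleotide variants, half-site ablations and random human genomic background sequences in 34-nt variable regions. Incubation lasted 1 h. Binding z-scores were computed against the random background probes from regression-normalized fluorescence.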

The subject of experiment [2] is LXRa:RXRa (NR concentration 270 nM, RXRa partner concentration 90 nM). A digest of the protocol:
as §1

Experiment [3] has as its system LXRa homodimer (NR concentration 270 nM). A digest of the protocol:
as §1

For experiment [4], the system named is LXRb:RXRa (NR concentration 270 nM, RXRa partner concentration 90 nM). A digest of the protocol: as §1
The subject of experiment [5] is LXRb homodimer (NR concentration 270 nM). A digest of the protocol:
as §1

Experiment [6] has as its system PPARa:RXRa (NR concentration 270 nM, RXRa partner concentration 90 nM). A digest of the protocol: as §1
Experiment [7] has as its system PPARg:RXRa (NR concentration 180 nM, RXRa partner concentration 90 nM). A digest of the protocol: as §1
Experiment [8] deals with PPARg:RXRa 270nM:90nM, anti-RXR (NR concentration 270 nM, RXRa partner concentration 90 nM). A digest of the protocol: as §1
In experiment [9] the test system is PPARg:RXRa 30nM:10nM, anti-RXR (NR concentration 30 nM, RXRa partner concentration 10 nM). A digest of the protocol: as §1
Experiment [10] concerns PPARg:RXRa 90nM:30nM, anti-RXR (NR concentration 90 nM, RXRa partner concentration 30 nM). A digest of the protocol:
as §1

For experiment [11], the system named is PPARg:RXRa DBDmut IVT, anti-RXR (DBD mutation: RXRa K156A/R161A, NR concentration 270 nM, RXRa partner concentration 90 nM). A digest of the protocol:
as §1

Experiment [12] has as its system PPARg:RXRa IVT, anti-PPARg (NR concentration 270 nM, RXRa partner concentration 90 nM). A digest of the protocol:
as §1

For experiment [13], the system named is PPARg DBDmut:RXRa IVT, anti-PPARg (DBD mutation: PPARg1 K132A/R137A, NR concentration 270 nM, RXRa partner concentration 90 nM). A digest of the protocol:
as §1

The test system of experiment [14] is PPARg DBDmut IVT, anti-PPARg (DBD mutation: PPARg1 K132A/R137A, NR concentration 270 nM). A digest of the protocol: as §1
Experiment [15] relates to PPARg homodimer (NR concentration 180 nM). A digest of the protocol:
as §1

Experiment [16] concerns PXR:RXRa (NR concentration 270 nM, RXRa partner concentration 90 nM). A digest of the protocol: as §1
Experiment [17] has as its system PXR homodimer (NR concentration 270 nM). A digest of the protocol:
as §1

Experiment [18] concerns RARa:RXR (NR concentration 270 nM, RXRa partner concentration 90 nM). A digest of the protocol:
as §1

Experiment [19] deals with RARa homodimer (NR concentration 270 nM). A digest of the protocol:
as §1

For experiment [20], the system named is RARb:RXRa (NR concentration 270 nM, RXRa partner concentration 90 nM). A digest of the protocol: as §1

In the case of TCTATTAGTTGAAGGGCAACTGACGAGTCCGTTT, the PBM binding z-score came to 0.705 in experiment [1]; 0.726 in experiment [2]; 0.328 in experiment [3]; 0.815 in experiment [4]; 0.416 in experiment [5]; 1.09 in experiment [6]. In addition, the PBM binding z-score in [7] turned out to be 0.086; in experiment [8], 2.28; in [9], 3.74; in experiment [10] it was 3.07; in experiment [11] it was 2.25; in experiment [12], 0.905. Further, the PBM binding z-score is 0.468 in [13]; 0.573 in experiment [14]; 0.905 in experiment [15]; 0.88 in experiment [16]; 0.479 in experiment [17]; 1.08 in [18]. The results for the PBM binding z-score in [19] and in experiment [20] were 1.44 and 1.6, respectively.

As to CGTCCAAGGTCAGCAGGTCAGTTAAAGCGACGTG, the PBM binding z-score is 6.18 in [1]; 4.17 in experiment [2]; 0.53 in [3]; 3.54 in experiment [4]; -0.0511 in [5]; 4.97 in experiment [6]. In addition, the PBM binding z-score in experiment [7] amounted to 4.14; in experiment [8], 4.73; in [9], 1.44; in experiment [10], 3.28; in [11] it was 3.4; in experiment [12], 3.71. For the same sequence, the PBM binding z-score in experiment [13] is -0.851; in experiment [14] it was -0.676; in [15], 3.29; in experiment [16], 3.76; in experiment [17] it was 0.476; in experiment [18], 4.7. Further, the PBM binding z-score was determined as 1.05 in experiment [19] and 5.53 in experiment [20].

In the case of TTACCATGGTGAAAGGTCGTTGATGCACGCCTTG, the PBM binding z-score in experiment [1] is 1.54; in [2], 1.93; in [3], 0.41; in experiment [4], 2.22; in experiment [5], -0.316; in experiment [6], 4.04. The PBM binding z-score in [7] amounted to 5.88; in experiment [8], 6.89; in [9] it was 5.62; in experiment [10] it was 8.01; in experiment [11] it was 0.72; in [12], 2.89. For the same sequence, the PBM binding z-score in [13] was 0.347; in experiment [14], -0.209; in experiment [15] it was 0.983; in experiment [16], 2.74; in [17], 0.676; in [18], 3.2. Further, the PBM binding z-score in experiment [19] is -0.159; in experiment [20], 1.94.

CGAACTAGGTCATTGACAGGACATTGAATAGTAA: the PBM binding z-score in experiment [1] amounted to 3.53; in experiment [2] it was 3.53; in [3], 1.19; in [4], 2.32; in experiment [5] it was 0.107; in experiment [6] it was 4.56. The PBM binding z-score in experiment [7] was 7.27; in [8], 6.42; in experiment [9], 4.27; in experiment [10] it was 5.95; in [11], 8.1; in experiment [12], 8.23. The PBM binding z-score in experiment [13] stood at 1.94; in experiment [14], 1.62; in experiment [15], 1.29; in experiment [16], 2.35; in experiment [17] it was 0.404; in experiment [18], 2.06. Further, the PBM binding z-score in experiment [19] stood at 0.367; in experiment [20], 3.52.

Take AGAACGAGGGCAATGAGATGATAGCACGGGTGGC: the PBM binding z-score in experiment [1] is 0.277; in experiment [2], 0.121; in experiment [3], -0.31; in experiment [4], -0.282; in [5] it was -0.486; in experiment [6], 1.02. For the same sequence, the PBM binding z-score in experiment [7] came to 1.58; in experiment [8], 0.593; in [9], 0.201; in [10], 0.528; in [11], 3.28; in experiment [12], 2.47. Moreover, the PBM binding z-score in experiment [13] was found to be 1.03; in [14], 0.417; in experiment [15], 0.45; in experiment [16], 0.149; in experiment [17] it was 0.0572; in [18] it was 0.235. In addition, the PBM binding z-score in experiment [19] amounted to 0.363; in [20], 2.05.
